Laboratory results as given in PubChem BioAssay (NCATS).
“And” between values parts separate entries of the source, which are not always exact repeats. Equal entries are not always repeated. Results filed as inconclusive are left out. The source made the active and inactive calls. Unless noted, the call rests on the fitted dose curve; in most records, active means well fitted curve in the direction sought with a large enough effect; inconclusive means small, poorly fitted or top-dose-only effect, or another doubt; inactive means no such curve, though single readings can be large; an effect the other way counts as inactive or inconclusive.

Key:
C33A = assay: Primary qHTS to identify gynecologic anti-cancer compounds using libraries of approved drugs and bioactive compounds (AID 1345084); conditions: Gynecologic cancer cell panel viability, ATPlite luminescence, 48 h; series mostly up to 57.5 µM; further: on the % scale 0 is the no-effect control and ±100 the full control effect; nearly all actives have a fitted effect of over 55% in size
Summary of the method: (§1)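 Cells, 1,000 per well, were allowed to settle for 16 h at 37 C before compound addition. Five concentrations were tested for 48 h, and viability was read by ATPlite luminescence after 15 min at room temperature.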

CAOV3 = assay: as above; conditions: Gynecologic cancer cell panel viability, ATPlite luminescence, 48 h; series mostly up to 57.5 µM
Summary of the method: as §1

CASKI = assay: as above; conditions: Gynecologic cancer cell panel viability, ATPlite luminescence, 48 h; series mostly up to 57.5 µM
Summary of the method: as §1

Es-2 = assay: as above; conditions: Gynecologic cancer cell panel viability, ATPlite luminescence, 48 h; series mostly up to 57.5 µM
Summary of the method: as §1

HeLa = assay: as above; conditions: Gynecologic cancer cell panel viability, ATPlite luminescence, 48 h; series mostly up to 57.5 µM
Summary of the method: as §1

Hek293T = assay: as above; conditions: Gynecologic cancer cell panel viability, ATPlite luminescence, 48 h, control line for the selectivity index; series mostly up to 57.5 µM
Summary of the method: as §1

JEG-3 = assay: as above; conditions: Gynecologic cancer cell panel viability, ATPlite luminescence, 48 h; series mostly up to 57.5 µM
Summary of the method: as §1

OV90 = assay: as above; conditions: Gynecologic cancer cell panel viability, ATPlite luminescence, 48 h; series mostly up to 57.5 µM
Summary of the method: as §1

PA-1 = assay: as above; conditions: Gynecologic cancer cell panel viability, ATPlite luminescence, 48 h; series mostly up to 57.5 µM
Summary of the method: as §1

SKOV3 = assay: as above; conditions: Gynecologic cancer cell panel viability, ATPlite luminescence, 48 h; series mostly up to 57.5 µM
Summary of the method: as §1

Tov-21-G = assay: as above; conditions: Gynecologic cancer cell panel viability, ATPlite luminescence, 48 h; series mostly up to 57.5 µM
Summary of the method: as §1

Tov112D = assay: as above; conditions: Gynecologic cancer cell panel viability, ATPlite luminescence, 48 h; series mostly up to 57.5 µM
Summary of the method: as §1

[1] = Drug repurposing screens with cells derived from glioblastoma tumor samples (AID 1345199); conditions: GBM patient neurospheres viability, ATP luminescence, 48 h; further: nearly all actives have a fitted effect of over 40% in size; further: potency means the concentration at half of the fitted maximal effect; on activity, negative = cell killing: on the % scale 0 is the no-effect control and ±100 the full control effect
Summary of the method: (§2)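 Four patient lines of CD133+ GBM neurospheres were screened at several concentrations; hits were retested in those lines plus three slower-growing GBM lines, using 48-hour treatment and ATP-based viability.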

[2] = biological target: Nuclear receptor subfamily 1 group I member 2 (Rattus norvegicus) (UniProt Q9R1A7); assay: qHTS assay for small molecule activators of the rat pregnane X receptor (rPXR) signaling pathway (AID 651751; call rule not given here; further: 0% is about no effect); conditions: rPXR reporter cells, luciferase (One-Glo), 24 h
[3] = qHTS assay for small molecule activators of the human pregnane X receptor (PXR) signaling pathway (AID 720659; call rule not given here; further: 0% is about no effect)
astro = assay: Drug repurposing screens with cells derived from glioblastoma tumor samples (AID 1345199); conditions: viability, ATP luminescence, 48 h; series mostly up to 45.9 µM; further: nearly all actives have a fitted effect of over 40% in size; further: potency means the concentration at half of the fitted maximal effect; on activity, negative = cell killing: on the % scale 0 is the no-effect control and ±100 the full control effect
Summary of the method: as §2

[4] = at 45.9 µM (top of the series), tumour line B
[5] = at 45.9 µM (top of the series), tumour line D
[6] = at 46 µM (top of the series), tumour line A
[7] = at 46.1 µM (top of the series), tumour line C

Nuclear receptor subfamily 1 group I member 2 (Rattus norvegicus), sequence (Q9R1A7 whole entry, looked up): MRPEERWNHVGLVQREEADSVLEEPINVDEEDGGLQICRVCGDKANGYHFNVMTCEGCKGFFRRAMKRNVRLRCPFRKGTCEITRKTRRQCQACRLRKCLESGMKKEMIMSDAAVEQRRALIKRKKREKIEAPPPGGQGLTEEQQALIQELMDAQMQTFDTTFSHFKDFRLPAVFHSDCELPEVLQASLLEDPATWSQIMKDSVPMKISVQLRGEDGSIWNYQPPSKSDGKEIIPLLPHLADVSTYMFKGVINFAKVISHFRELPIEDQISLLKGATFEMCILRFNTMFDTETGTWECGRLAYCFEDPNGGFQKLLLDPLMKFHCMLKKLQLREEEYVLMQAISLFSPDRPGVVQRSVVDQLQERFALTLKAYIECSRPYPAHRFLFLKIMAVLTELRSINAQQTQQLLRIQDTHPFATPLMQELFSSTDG

ClCCN1CCCC1
inactive: Potency (C33A) | outcome (CAOV3) | outcome (CASKI) | Potency (Es-2) | Potency (HeLa) | outcome (Hek293T) | outcome (JEG-3) | Potency (OV90) | Potency (PA-1) | outcome (SKOV3) | Potency (Tov-21-G) | Potency (Tov112D)

C[C@@H](N)[C@@H](O)c1ccccc1
inactive: Potency (C33A) | outcome (CAOV3) | outcome (CASKI) | Potency (Es-2) | Potency (HeLa) | outcome (Hek293T) | outcome (JEG-3) | Potency (OV90) | Potency (PA-1) | outcome (SKOV3) | Potency (Tov-21-G) | Potency (Tov112D) | activity, negative = cell killing ([1]; at 21.2 µM (top of the series), tumour line B) -14.5% | activity, negative = cell killing ([1]; at 21.2 µM (top of the series), tumour line D) 16.2% | activity, negative = cell killing ([1]; at 21.3 µM (top of the series), tumour line A) -20.6%

CCOP(=S)(OCC)Oc1ccc2c(C)c(Cl)c(=O)oc2c1
inactive: Potency (C33A) | outcome (CAOV3) | outcome (CASKI) | Potency (Es-2) | Potency (HeLa) | outcome (Hek293T) | outcome (JEG-3) | Potency (OV90) | Potency (PA-1) | outcome (SKOV3) | Potency (Tov-21-G) | Potency (Tov112D) | activity, negative = cell killing [1, 4] -3.04% | activity, negative = cell killing [1, 5] 6.08%

CC(Cc1ccccc1)N(C)Cc1ccco1 (stereo unspecified)
inactive: Potency (C33A) | outcome (CAOV3) | outcome (CASKI) | Potency (Es-2) | Potency (HeLa) | outcome (Hek293T) | outcome (JEG-3) | Potency (OV90) | Potency (PA-1) | outcome (SKOV3) | Potency (Tov-21-G) | Potency (Tov112D)

CCC(C)(C)c1ccc(O)cc1
inactive: Potency (C33A) | outcome (CAOV3) | outcome (CASKI) | Potency (Es-2) | Potency (HeLa) | outcome (Hek293T) | outcome (JEG-3) | Potency (OV90) | Potency (PA-1) | outcome (SKOV3) | Potency (Tov-21-G) | Potency (Tov112D) | activity, negative = cell killing [1, 4] -7.41% | activity, negative = cell killing [1, 5] 13.4% | activity, negative = cell killing [1, 6] -14.1% | activity, negative = cell killing [1, 7] -3.53% | max response [2] 1.88% and -0.811%

O=C1c2ccccc2C(=O)C1C(=O)C(c1ccccc1)c1ccccc1
inactive: Potency (C33A) | outcome (CAOV3) | outcome (CASKI) | Potency (Es-2) | Potency (HeLa) | outcome (Hek293T) | outcome (JEG-3) | Potency (OV90) | Potency (PA-1) | outcome (SKOV3) | Potency (Tov-21-G) | Potency (Tov112D) | activity, negative = cell killing [1, 4] -21.4% | activity, negative = cell killing [1, 5] -28.8% | activity, negative = cell killing [1, 6] -53.7% | activity, negative = cell killing [1, 7] -30.6% | outcome [3]

COc1cccc([C@@]2(O)CCCC[C@@H]2CN(C)C)c1
inactive: Potency (C33A) | outcome (CAOV3) | outcome (CASKI) | Potency (Es-2) | Potency (HeLa) | outcome (Hek293T) | outcome (JEG-3) | Potency (OV90) | Potency (PA-1) | outcome (SKOV3) | Potency (Tov-21-G) | Potency (Tov112D) | activity, negative = cell killing [1, 4] -5.81% | activity, negative = cell killing [1, 5] 6.21% | activity, negative = cell killing [1, 6] -29.2% | Potency (astro)

COc1cc(CCN)cc(OC)c1OC
inactive: Potency (C33A) | outcome (CAOV3) | outcome (CASKI) | Potency (Es-2) | Potency (HeLa) | outcome (Hek293T) | outcome (JEG-3) | Potency (OV90) | Potency (PA-1) | outcome (SKOV3) | Potency (Tov-21-G) | Potency (Tov112D) | activity, negative = cell killing ([1]; at 108 µM (top of the series), tumour line B) -15.3% | activity, negative = cell killing ([1]; at 108 µM (top of the series), tumour line D) 5.13%

CC(=O)C1CCOC1=O (stereo unspecified)
inactive: Potency (C33A) | outcome (CAOV3) | outcome (CASKI) | Potency (Es-2) | Potency (HeLa) | outcome (Hek293T) | outcome (JEG-3) | Potency (OV90) | Potency (PA-1) | outcome (SKOV3) | Potency (Tov-21-G) | Potency (Tov112D)

COc1ccc2c3c1O[C@H]1[C@H](O)CC[C@H]4[C@@H](C2)N(C)CC[C@@]341
inactive: Potency (C33A) | outcome (CAOV3) | outcome (CASKI) | Potency (Es-2) | Potency (HeLa) | outcome (Hek293T) | outcome (JEG-3) | Potency (OV90) | Potency (PA-1) | outcome (SKOV3) | Potency (Tov-21-G) | Potency (Tov112D) | activity, negative = cell killing ([1]; at 91.6 µM (top of the series), tumour line B) -15.1% | activity, negative = cell killing ([1]; at 91.6 µM (top of the series), tumour line D) -10.3%

C=CCC1(C(C)CC)C(=O)NC(=O)NC1=O (stereo unspecified)
inactive: Potency (C33A) | outcome (CAOV3) | outcome (CASKI) | Potency (Es-2) | Potency (HeLa) | outcome (Hek293T) | outcome (JEG-3) | Potency (OV90) | Potency (PA-1) | outcome (SKOV3) | Potency (Tov-21-G) | Potency (Tov112D)

O=[N+]([O-])O[C@H]1CO[C@H]2[C@@H]1OC[C@H]2O[N+](=O)[O-]
inactive: Potency (C33A) | outcome (CAOV3) | outcome (CASKI) | Potency (Es-2) | Potency (HeLa) | outcome (Hek293T) | outcome (JEG-3) | Potency (OV90) | Potency (PA-1) | outcome (SKOV3) | Potency (Tov-21-G) | Potency (Tov112D) | activity, negative = cell killing [1, 4] -6.92% | activity, negative = cell killing [1, 5] 3.62% | activity, negative = cell killing [1, 6] -13.3% | Potency (astro)

COP(=S)(OC)Oc1ccc(S(=O)(=O)N(C)C)cc1
inactive: Potency (C33A) | outcome (CAOV3) | outcome (CASKI) | Potency (Es-2) | Potency (HeLa) | outcome (Hek293T) | outcome (JEG-3) | Potency (OV90) | Potency (PA-1) | outcome (SKOV3) | Potency (Tov-21-G) | Potency (Tov112D) | activity, negative = cell killing [1, 4] -4.11% | activity, negative = cell killing [1, 5] -25% | activity, negative = cell killing [1, 6] -29.3% | Potency (astro)

C[N+]1(CCF)[C@@H]2CC[C@H]1CC(OC(=O)C(O)(c1ccccc1)c1ccccc1)C2 (stereo partly specified)
active: Potency ([1]; tumour line A) 11.2 µM
inactive: Potency (C33A) | outcome (CAOV3) | outcome (CASKI) | Potency (Es-2) | Potency (HeLa) | outcome (Hek293T) | outcome (JEG-3) | Potency (OV90) | Potency (PA-1) | outcome (SKOV3) | Potency (Tov-21-G) | Potency (Tov112D) | activity, negative = cell killing [1, 4] -12.6% | activity, negative = cell killing [1, 5] -18.1% | Potency (astro)

CC(C)(N)Cc1ccccc1Cl
inactive: Potency (C33A) | outcome (CAOV3) | outcome (CASKI) | Potency (Es-2) | Potency (HeLa) | outcome (Hek293T) | outcome (JEG-3) | Potency (OV90) | Potency (PA-1) | outcome (SKOV3) | Potency (Tov-21-G) | Potency (Tov112D)

CC1(C)C(C=C(Cl)Cl)C1C(=O)OC(C#N)c1cccc(Oc2ccccc2)c1 (stereo unspecified)
active: Potency ([1]; tumour line A) 25.1 µM
inactive: Potency (C33A) | outcome (CAOV3) | outcome (CASKI) | Potency (Es-2) | Potency (HeLa) | outcome (Hek293T) | outcome (JEG-3) | Potency (OV90) | Potency (PA-1) | outcome (SKOV3) | Potency (Tov-21-G) | Potency (Tov112D) | activity, negative = cell killing [1, 4] -16.8% | activity, negative = cell killing [1, 7] -35.5% | Potency (astro)
